# Screen size: about 360,000 compounds; about 11,000 (3.1%) were called active. The sample holds actives, similar compounds and a random draw of the others, so the mix is not that of the screen. Rule as the data show it: active = activity change below about -30%; inactive = the rest.
# Biological target: D(1A) dopamine receptor (Homo sapiens) (UniProt P21728)
# Test: Antagonist of Human D 1 Dopamine Receptor: qHTS
# Conditions: HEK293 TREx D1 cells, calcium flux, dopamine EC80; at 10 µM; stronger effect = lower value
# Outline: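 Compound effects on dopamine-evoked calcium signalling were measured in tetracycline-induced HEK293 Trex D1 cells. Dopamine at EC80 followed a 180 s compound pre-read, and fluorescence was tracked kinetically for 180 s more.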
# % is scaled to controls: 0 for no effect and ±100 for the full control effect.
# Sequence of D(1A) dopamine receptor (Homo sapiens) (P21728 whole entry, looked up): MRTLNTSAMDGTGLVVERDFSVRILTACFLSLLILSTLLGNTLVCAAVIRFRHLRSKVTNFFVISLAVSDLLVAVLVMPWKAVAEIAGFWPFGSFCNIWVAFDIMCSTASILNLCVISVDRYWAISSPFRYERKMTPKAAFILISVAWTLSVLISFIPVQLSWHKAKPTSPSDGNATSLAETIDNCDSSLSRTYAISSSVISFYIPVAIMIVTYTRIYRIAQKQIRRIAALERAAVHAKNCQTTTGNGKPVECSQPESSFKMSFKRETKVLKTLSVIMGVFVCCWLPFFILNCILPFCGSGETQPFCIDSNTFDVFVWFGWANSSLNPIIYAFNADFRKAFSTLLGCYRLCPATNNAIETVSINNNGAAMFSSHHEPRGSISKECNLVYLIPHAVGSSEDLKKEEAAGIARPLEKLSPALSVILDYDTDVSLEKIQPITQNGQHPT
row,SMILES,"activity change, negative = inhibition"
1,COc1cccc(NC(=O)C(=O)NCC(c2ccc3c(c2)OCO3)N2CCN(C)CC2)c1 (centres undefined),27.8% (inactive)
2,O=C(Nc1ccccc1F)c1ccccc1-c1ccc(C(F)(F)F)cc1,-10% (inactive)
3,COc1ccc(CNC(=O)COc2ccccc2C(=O)c2cnn(-c3ccccc3)c2)cc1OC,-32.7% (active)
4,Nc1nc(NC(=O)/C=C/c2ccc(F)cc2)nn1-c1ccccc1,8.35% (inactive)
5,COc1ccc(C2C(=O)N(C3CCCCCC3)CC(=O)N2CCc2ccc(Cl)cc2)cc1OC (centres undefined),6.57% (inactive)
6,O=C(Nc1cc(-c2nc3ccccc3o2)ccc1Cl)c1cc([N+](=O)[O-])ccc1N1CCOCC1,-2.21% (inactive)
7,CC(=O)c1ccc(NC(=O)CCc2nc(-c3ccc(C)cc3)no2)cc1,6.08% (inactive)
8,N#Cc1cccc(NC(=O)CN2CCCCCC2)c1,-7.3% (inactive)
9,CCC(CC)c1nnc(NC(=O)c2nn(C)c(=O)c3ccccc23)s1,0.594% (inactive)
10,Cc1ccc2nc(COc3cccc(NC(=O)c4ccccc4Cl)c3)cc(=O)n2c1,-6.97% (inactive)
11,COc1ccccc1NC(=O)CSc1oc(-c2ccco2)nc1S(=O)(=O)c1ccc(Br)cc1,-50.6% (active)
12,Cc1cc(OCC(=O)NCC2(N(C)C)CCCCC2)cc(C)c1Cl,1.84% (inactive)
13,CCc1nc(-c2cc(S(=O)(=O)N3CCN(c4ccc(OC)cc4)CC3)ccc2OC)no1,-58.8% (active)
14,CN(C)S(=O)(=O)c1cccc(NC(=O)Cc2ccsc2)c1,-5.36% (inactive)
15,O=C(CSc1ncc(S(=O)(=O)c2ccc(Br)cc2)c(=O)[nH]1)Nc1ccc2c(c1)OCCO2,8% (inactive)
16,Cc1ccc(-n2nnnc2CNC(=O)c2ccccc2C)cc1C,-3.19% (inactive)
17,O=C(NCCCN1CCOCC1)c1ccc2c(c1)N(Cc1cccc(F)c1)C(=O)c1ccccc1S2,-42.1% (active)
18,COc1ccc(CNC(=O)Cn2nnc(-c3ccc(S(C)(=O)=O)cc3)n2)cc1,15.1% (inactive)
19,CCN(CC)CCNC(=O)CN1N=C(c2ccc(OC)cc2)CCC1=O,7.52% (inactive)
20,CCCCOC(=O)CSc1ncnc2sc3c(c12)CCC(C)C3 (centres undefined),-2.54% (inactive)
21,Cc1ccccc1Nc1nn2c(=O)c3ccc(C(=O)NCCc4ccc(Cl)cc4)cc3nc2s1,-2.1% (inactive)
22,Cc1ccc(-c2nc(C#N)c(NCCCn3ccnc3)o2)cc1,5.54% (inactive)
23,Cc1cccc(NS(=O)(=O)c2ccc(-c3cnc(C4CC4)o3)cc2)c1,-44.9% (active)
24,Cc1ccccc1NC(=O)Cc1nc(COC(=O)c2cccnc2Cl)cs1,-12% (inactive)

# From PubChem BioAssay AID504652 (National Center for Advancing Translational Sciences (NCATS), 2011)
